Values joined by “and” are separate entries in the source; they are usually repeats but may differ in a detail not shown here. Equal entries are not always repeated. Some compounds were tested as several samples or in several runs, with calls that do not always agree. Active and inactive are the calls of the source. Rule for the calls: active = hit-call score of the fitted dose curve at least 0.9, where 1 is the maximum; inactive = score below 0.9.
Experiment: BSK_3C_SRB: Viability Assessment in the BioMAP Diversity Plus: 3C Assay (AID 2283023);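 note: fitted both ways against DMSO so a hit may be signal rise or drop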
Settings: primary human endothelial cells (HUVEC)
Experimental: BSK_3C is a cell-based, multiplexed-readout assay that uses umbilical vein endothelium, a human vascular primary cell, with measurements taken at 24 hours after chemical dosing in a 96-well plate.BSK_3C_SRB is an assay component measured in the BSK_3C assay. It measures 0.1% sulforhodamine related to cell death using Sulforhodamine staining technology.Data from the assay component BSK_3C_SRB was analyzed into 1 assay endpoint. This assay endpoint, BSK_3C_SRB, was analyzed with bidirectional fitting relative to DMSO as the negative control and baseline of activity. Using a type of viability reporter, gain or loss-of-signal activity can be used to understand changes in the signaling. Furthermore, this assay endpoint can be referred to as a primary readout, because this assay has produced multiple assay endpoints where this one serves a signaling function. To generalize the intended target to other relatable targets, this assay endpoint is annotated to the cell morphology intended target family, where the subfamily is cell conformation.
The levels of cell surface (or secreted, indicated by the prefix "s") biomarker endpoints were measured by ELISA. Overt cytotoxicity to cells in confluent adherent cultures (all systems other than the BT system) was assessed by measuring total protein levels using sulforhodamine B (SRB) staining in parallel cultures at the time of biomarker measurements, indicated as SRB endpoints. For proliferation assays for adherent cell types, individual cell types are cultured at sub-confluence and relative cell numbers quantified by SRB staining at time points optimized for each system (48 h: 3C and CASM3C systems; 72 h: BT and HDF3CGF systems; 96 h: SAg system). SRB was performed by staining cells with 0.1% SRB after fixation with 10% TCA and reading wells at 560 nm.Viability and proliferation of PBMC (T cells) was quantified by Alamar Blue reduction for the SAg and BT systems. For PBMC viability (referred to as PBMC Cytotoxicity within the assay endpoint names), cells were plated (75,000/well in a 96-well plate) and then chemical samples added for 1 h before addition of activators, SEB and TSST-1 (20 ng/mL final concentration each). Cells were incubated for 90 h. Then, Alamar Blue (20 uL/well) (Invitrogen, Cat DAL1100) was added for 6 h, and the plates were read with a fluorescence microplate reader at 546/580 nm (excitation/emission). For PBMC proliferation, cells were plated and activated as above but incubated for only 16 h prior to addition of Alamar Blue. Plates were read after 6 h.
In the case of Cc1ccc(C(=O)c2ccccc2)cc1, the AC50 was 31.5 µM (active). With COc1cccc(O)c1 the outcome was “inactive”. With O=C(c1ccccc1)c1ccccc1 the outcome was “inactive”. With Cc1ccc(N=Nc2c(O)ccc3ccccc23)c(C)c1 the outcome was “inactive”. For CCCCC(CC)C(=O)OCCOCCOCCOCCOC(=O)C(CC)CCCC (stereo not given), the outcome was “inactive”. With O=P(O)(O)CCC(F)(F)C(F)(F)C(F)(F)C(F)(F)C(F)(F)C(F)(F)C(F)(F)C(F)(F)F the AC50 was 47 µM (active) and the outcome was “inactive”. For O=C(NO)c1ccccc1, the outcome was “inactive”. For CCC(C)c1ccccc1O (stereo not given), the outcome was “inactive”. For CCOC(=O)CN[C@@H](C(=O)N1CC[C@H]1C(=O)NCc1ccc(/C(N)=N/O)cc1)C1CCCCC1, the outcome was “inactive”. With O=C(O)CCC(F)(F)C(F)(F)C(F)(F)C(F)(F)C(F)(F)C(F)(F)F the outcome was “inactive”. For CN(C)c1ccc(C(=C2C=CC(=[N+](C)C)C=C2)c2ccccc2)cc1, the AC50 was 0.055 µM (active). For C=CC(C)(CCC=C(C)C)OC(C)=O (stereo not given), the AC50 was 28.9 µM (active). In the case of CCCCCCCCCCCC, the AC50 was 31.1 µM (active) and 30.4 µM (active). With O=C(CCCN1CCC(O)(c2ccc(Cl)cc2)CC1)c1ccc(F)cc1 the AC50 was 17.4 µM (active). In the case of Cc1[nH]nc2c1N=C(c1ccccc1Cl)c1cc([N+](=O)[O-])ccc1N2, the AC50 was 0.75 µM (active). With O=C1NS(=O)(=O)c2ccccc21 the outcome was “inactive”. With CCCCCCCCCCCCCCCCCC[N+](C)(C)Cc1ccccc1 the AC50 was 0.299 µM (active). With Oc1ccc(Cc2ccccc2O)cc1 the outcome was “inactive”. In the case of C[C@]12CC[C@@H]3c4ccc(O)cc4CC[C@H]3[C@@H]1C[C@@H](O)[C@@H]2O, the outcome was “inactive”. For CCCCC=O, the outcome was “inactive”. For O=P(O)(O)CCC(F)(F)C(F)(F)C(F)(F)C(F)(F)C(F)(F)C(F)(F)F, the outcome was “inactive”. For O=C(O)C(F)(F)OC(F)(F)C(F)(F)OC(F)(F)C(F)(F)OC(F)(F)C(F)(F)C(F)(F)C(F)(F)F, the AC50 was 26.1 µM (active) and 24 µM (active). With CCCCc1oc2ccccc2c1C(=O)c1cc(I)c(OCCN(CC)CC)c(I)c1 the AC50 was 8.48 µM (active). With CC[N+](CC)(CC)Cc1ccccc1 the outcome was “inactive”. For OCC(F)(F)C(F)(F)C(F)(F)C(F)(F)C(F)(F)C(F)(F)C(F)(F)C(F)(F)C(F)(F)C(F)(F)C(F)(F)F, the AC50 was 271 nM (active) and 201 nM (active). With CCCCCc1ccc(O)cc1 the AC50 was 14.5 µM (active). For CN(Cc1cnc2nc(N)nc(N)c2n1)c1ccc(C(=O)N[C@@H](CCC(=O)O)C(=O)O)cc1, the outcome was “inactive”. With O=C1OC2(c3ccccc31)c1cc(I)c(O)c(I)c1Oc1c2cc(I)c(O)c1I the AC50 was 12 µM (active). In the case of CN(CCO)S(=O)(=O)C(F)(F)C(F)(F)C(F)(F)C(F)(F)C(F)(F)C(F)(F)C(F)(F)C(F)(F)F, the outcome was “inactive”. For CC(=O)Nc1ccc(O)cc1, the outcome was “inactive”. With COc1cc(OC)nc(NC(=O)NS(=O)(=O)Nc2ccccc2C(=O)N(C)C)n1 the outcome was “inactive”. For CC1=NN(c2ccccc2)C(=O)C1, the outcome was “inactive”. With COC1=CC(=O)C[C@@H](C)[C@]12Oc1c(Cl)c(OC)cc(OC)c1C2=O the outcome was “inactive”. In the case of CCCCC(CC)C(=O)O (stereo not given), the outcome was “inactive”. For O=C(NCc1ncc(C(F)(F)F)cc1Cl)c1c(Cl)cccc1Cl, the outcome was “inactive”. With OCC(CO)(CBr)CBr the outcome was “inactive”. With CS(=O)(=O)c1ccc([C@@H](CC2CCCC2)C(=O)Nc2cnccn2)cc1Cl the AC50 was 30.3 µM (active). For Oc1cc2ccccc2cc1O, the outcome was “inactive”. For CC(C)(C)c1ccc(O)c(O)c1, the AC50 was 5.42 µM (active).
